CRFBP-R2 block: blocks CRF-induced signaling of the CRF-BP/CRF-R2 complex. 350,000 compounds, 0.59% hits. AID 588475. HEK293 CRF-R2/CRF-BP, CRF-induced calcium fluorescence. inhibition, % at 11.8 µM;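 active = inhibition of the ligand-induced calcium signal above about 50% at the single tested concentration, limit read from the data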
PABP FP inh: blocks human PABP binding to poly(A) RNA; fluorescence polarization; inhibition, % at 35 µM; 290,000 compounds, 1% hits; AID 2014;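 also: calls also rest on retests at 20 µM and on dose response follow-up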
PHOSPHO1 block: inhibitors of human PHOSPHO1 phosphatase; AID 1565; inhibition, % at 13.3 µM; recombinant PHOSPHO1, absorbance phosphatase assay; 290,000 compounds, 1.1% hits; in the data active = inhibition above about 60%
Target sequence (Q8TCT1 whole entry, looked up): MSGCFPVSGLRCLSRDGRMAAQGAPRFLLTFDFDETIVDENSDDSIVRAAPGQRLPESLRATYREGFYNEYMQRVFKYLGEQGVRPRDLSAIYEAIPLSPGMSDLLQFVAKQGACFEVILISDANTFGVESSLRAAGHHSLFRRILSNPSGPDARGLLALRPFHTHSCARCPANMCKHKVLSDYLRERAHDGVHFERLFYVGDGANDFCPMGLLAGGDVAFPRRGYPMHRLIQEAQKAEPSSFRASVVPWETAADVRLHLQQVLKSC
eIF4H FP inh: inhibitors of RNA binding by human eIF4H; Q15056; eIF4H fluorescence polarization binding assay; inhibition, % at 35 µM; 290,000 compounds, 0.94% hits; AID 2012;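 also: calls also rest on retests at 20 µM and on dose response follow-up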
MLLE-PAM2 inh: blocks PAM2 peptide binding to the PABP1 MLLE domain. inhibition, % at 20 µM. AID 588489. GST-MLLE / FITC-PAM2 fluorescence polarization. 360,000 compounds, 0.36% hits; in the data active = inhibition above about 35%, passing the limit was not always enough;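 also: plate controls were DMSO wells with GST-MLLE for no effect and wells lacking GST-MLLE protein for full effect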
Starred values were filed as active, the others as inactive; i = inactive; ? = inconclusive; / = no result given. In the library only some 2.6% were active in any assay of this set; here they are far more common. Unless noted, no rule for the calls is given here.

SMILES | CRFBP-R2 block | PABP FP inh | PHOSPHO1 block | eIF4H FP inh | MLLE-PAM2 inh
CC1(C)CC(=O)C2=C(C1)Nc1ccccc1NC2c1cccc(F)c1 (centres undefined) | 5 | 0 | 14 | 6 | 10
CCN(C(=O)COC(=O)CCC(=O)c1ccc(C)cc1)c1c(N)n(Cc2ccccc2)c(=O)[nH]c1=O | -8 | / | / | / | -3
Cc1[nH]c2ccccc2c1C(=O)C(=O)N1CCN(c2ccccc2)CC1 | -8 | 3 | 38 | 1 | 6
Cc1ccc(-n2c(N)c(C(=O)N3CCOCC3)sc2=S)cc1 | 24 | 16 | 76* | 2 | 39
CC(C)(C)NC(=O)C(c1ccncc1)N(C(=O)C1CSC(=O)C1)c1ccccc1 (centres undefined) | 11 | 2 | 34 | -5 | -3
CC1(C(=O)Nc2ccc3c(c2)OCCO3)CCN1C(=O)C1(c2ccc(Cl)cc2)CC1 (centres undefined) | / | / | / | / | 3
Cc1onc(-c2ccccc2)c1C(=O)n1nnc2ccccc21 | -15 | 2 | -7 | -3 | -1
O=C(CNS(=O)(=O)c1cccs1)NCCc1ccc(Cl)cc1 | 56* | 0 | 35 | -12 | -14
COc1cc2c3c(c1)/C(=C1/SC(NC(C)=O)=NC1=O)C(=O)N3C(C)(C)C=C2C | 37 | 8 | 26 | 18 | 37*
CCOC(=O)C1(C)CCCCCN1C(=O)/C=C/c1ccccc1 (centres undefined) | / | / | / | / | -2
CCCCN(C(C)=O)c1c(CC)nc2ccc(C(=O)NCCOc3ccc(OC)cc3)cn12 | / | / | / | / | 12
CCC(C)[C@H](NC(=O)C1CC(=O)N(c2ccc3c(c2)OCCO3)C1)C(=O)NC1CCCC1 (some centres undefined) | -2 | 5 | 14 | 12 | -5
COC(=O)c1cn(-c2ccccc2)c(C)c1C(=O)OC | -4 | -10 | -35 | 0 | -6
CCOC(=O)CSC1=C(C#N)C(c2ccccc2F)C(C(C)=O)=C(C)N1 (centres undefined) | 19 | ? | -92 | 50* | -42
Cc1cccc(CN2CCc3c([nH]c4ccccc34)C2CC(C)C)n1 (centres undefined) | -15 | 2 | 31 | 8 | -8
CCc1nc2ccc(C(=O)NCC3CCCCC3)cn2c1N(C)Cc1ccc(OC)cc1 | / | / | / | / | -12
N#CC12C(N)=NC3(OCCO3)C1(C#N)C1=C(CCC1)NC2c1ccccc1 (centres undefined) | 8 | 34 | 5 | 33 | 12
Cc1ccc(C(=O)NC(=S)N2CC(C)OC(C)C2)cc1[N+](=O)[O-] (centres undefined) | 0 | 0 | 90* | 2 | -22
Cc1ccc(S(=O)(=O)N2CCN(C(=O)n3ccnc3)CC2)cc1 | -7 | / | / | / | -3
Cc1cc(C)cc(-n2ncc3c2CCCC3NC(=O)c2ccccc2N2CCOCC2)c1 (centres undefined) | 18 | -13 | 12 | 2 | 11
CC(=O)Nc1sc(/C(C#N)=C\c2cccc(Cl)c2)nc1-c1ccc(C)cc1 | -405 | 81* | 8 | 127* | i
O=C(c1cc(C2CCCCN2S(=O)(=O)c2ccc(F)cc2F)on1)N1CCOCC1 (centres undefined) | / | / | / | / | -8
Cc1noc(/C=C/Nc2ccc(F)cc2F)c1[N+](=O)[O-] | -7 | 16 | 20 | 70 | 50*
CCOC(=O)c1c(CSc2ccccc2)n(C)c2cc(Br)c(O)c(CN(C)C)c12 | 1 | -14 | 6 | -8 | 8
Cc1cc(C)cc(C(=O)N/N=C/c2ccoc2)c1 | -8 | 10 | 15 | 28 | -16
SMILES | CRFBP-R2 block | PABP FP inh | PHOSPHO1 block | eIF4H FP inh | MLLE-PAM2 inh
CC(=O)Nc1cccc(NC(=O)CSc2ncc(C(=O)Nc3ccccc3)c(=O)n2C)c1 | -11 | / | / | / | 42*
O=[N+]([O-])c1ccc(-c2nc(=S)c3c(o2)CCCC3)cc1 | 0 | 10 | 8 | -6 | 45*
Cc1ccccc1NCc1ccc(O)c2ncccc12 | 4 | -15 | 71* | 15 | 33
COc1ccc(CCNC(=O)COC(=O)C23CC4CC(CC(Br)(C4)C2)C3)cc1 | -6 | -2 | -9 | -5 | -29
CCN(CC)c1ccc(-c2c(C#N)c(N)nc(OC)c2C#N)cc1 | -5 | 72* | 50 | 60* | -8
c1ccc(-n2c(-c3ccncc3)nnc2-c2ccco2)cc1 | 56* | -4 | -10 | 10 | 12
Cc1cccc(N(Cc2cc3ccc(C)cc3[nH]c2=O)C(=O)c2ccco2)c1 | -2 | 5 | 70* | 6 | 0
COc1cc(C)ccc1Oc1ncnc(N)c1[N+](=O)[O-] | -32 | -3 | 25 | 4 | 9
CO/N=C/c1ccc(N2CCOCC2)c([N+](=O)[O-])c1 | 5 | -10 | -12 | -5 | 7
Cc1ccc(-c2csc3n[nH]c(=S)n23)cc1 | 11 | -4 | 95* | -3 | 16
COC(=O)c1cc(OC)c(OC)cc1NC(=O)CCN1C(=O)C2CCCCC2C1=O (centres undefined) | 8 | / | / | / | -32
CC(C)Cn1c(SCC(=O)N2CCc3ccccc3C2)nc2cc(Cl)ccc2c1=O | 118* | 1 | 11 | 3 | -6
COc1ccc(NS(=O)(=O)c2cc(NC(=O)c3ccccn3)ccc2OC)cc1Br | 4 | / | / | / | 7
CCCNC(=O)NC(=O)CSc1nncs1 | 14 | 3 | 21 | 0 | -5
COc1cc(NC(C)C(=O)N2CC(C)OC(C)C2)cc(OC)c1 (centres undefined) | -12 | 51* | 1 | ? | 2
CCOc1ccc(NC(=S)/C(=C(\[O-])c2ccc(C)c([N+](=O)[O-])c2)[n+]2ccccc2)cc1 | -4 | 10 | 93* | 9 | -19
O=C1/C(=C\c2cc(Br)cc(Br)c2O)SC(=S)N1Cc1ccccc1 | 64* | 20 | 2 | 24 | -49
CCC1CCCCN1CCCNS(=O)(=O)c1ccc2c(c1)oc(=O)n2C (centres undefined) | -12 | 34* | 9 | 67 | -6
Cn1c(=O)oc2cc(S(=O)(=O)Nc3ccc4c(c3)OCCO4)ccc21 | 5 | 87* | 31 | 75* | -10
CC(=O)Nc1ccc(NC(=O)CCCN2C(=O)C(c3ccccc3)Oc3cccnc32)cc1 (centres undefined) | 7 | / | / | / | -25
Cc1ccccc1Oc1ccc2c(c1)[C@@H]1C[C@H](N(C)C(=O)c3ccc(C#N)cc3)[C@H]([C@H](C)O)C(=O)N1CC2 | 10 | / | / | / | -16
CC(=O)c1c(C)n(CC(=O)NCc2ccco2)c2ccccc12 | -2 | -7 | 69* | 3 | 2
CCCCC(=O)c1ccc(OC(=O)c2ccc([N+](=O)[O-])cc2)cc1 | -20 | / | / | / | -5
CC1(C(=O)NS(=O)(=O)C2CC2)CCN(C(=O)c2cccc(Cl)c2)C1 (centres undefined) | / | / | / | / | -4
COc1ccc(N(C)S(=O)(=O)c2cccc(C(=O)OCC(=O)N3CC(C)CC(C)C3)c2)cc1 (centres undefined) | 8 | / | / | / | 7
COc1ccc(C(=O)N/C(=C/c2ccco2)C(=O)N2CCCCCC2)cc1 | -7 | 20* | 11 | 53 | -37
CCCCNC(=O)C1(C)CCN1Cc1ccc(C#N)cc1 (centres undefined) | / | / | / | / | 2
N#C/C(=C/Nc1ccccc1C(=O)O)C(N)=O | 7 | -1 | 32 | -5 | 4
